Screening data from PubChem BioAssay.
Most compounds without a hit are left out; they make up all but 2.8% or so of the library.
Mito fusion yeast = qHTS Assay for Small Molecule Inhibitors of Mitochondrial Division or Activators of Mitochondrial Fusion. Potency, µM (titrated, usually from 46.1 µM), without a hit: at the top dose growth rescue (activation), usual class: activators. hit rate 0.23% among 320,000. AID 485298, 2010. S. cerevisiae fusion-defective mutant growth rescue, CellTiterGlo 48 h; note: % of control where 0% means no effect; nearly all actives have a fitted effect of over 45% in size
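Growth-rescue viability read-out: after 48 h at the non-permissive 37C in glycerol/ethanol YPEG, yeast mitochondrial fusion mutants are measured by CellTiterGlo luminescence; compounds (23 nl pinned per well) restoring growth score as division inhibitors or fusion activators.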
GLP1R inv ag = qHTS of GLP-1 Receptor Inverse Agonists (Inhibition Mode). Glucagon-like peptide 1 receptor (Homo sapiens), P43220. HEK293 GLP-1R CRE-luciferase, luminescence, 24 h; GLP-1R form is constitutively active. Potency, µM (highest dose often 38.3 µM), inactives show at the highest dose activity change, negative = inhibition, hits mostly inhibitors. hit rate 1.6% among 410,000. AID 624417, 2012; note: % is set by controls: 0 for no effect and ±100 for the full control effect; nearly all actives have a fitted effect of over 55% in size
Target sequence (P43220 whole entry, looked up): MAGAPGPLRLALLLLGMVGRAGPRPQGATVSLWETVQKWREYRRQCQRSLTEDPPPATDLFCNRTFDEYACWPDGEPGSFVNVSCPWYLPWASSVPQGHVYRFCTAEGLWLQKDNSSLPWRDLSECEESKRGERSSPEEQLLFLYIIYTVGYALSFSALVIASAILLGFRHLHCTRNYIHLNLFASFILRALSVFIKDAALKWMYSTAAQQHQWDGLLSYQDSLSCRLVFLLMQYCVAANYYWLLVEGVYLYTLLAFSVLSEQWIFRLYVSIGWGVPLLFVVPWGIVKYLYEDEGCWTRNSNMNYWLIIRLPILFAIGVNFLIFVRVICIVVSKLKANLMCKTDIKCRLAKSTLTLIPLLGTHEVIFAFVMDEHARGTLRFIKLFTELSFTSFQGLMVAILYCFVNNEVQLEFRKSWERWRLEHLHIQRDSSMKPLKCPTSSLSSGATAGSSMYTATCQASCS
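Luminescence readout: a drop in cAMP-driven luciferase signal flags inverse agonism at a constitutively active GLP-1R stably expressed in HEK293. Compound exposure lasted 24 hr at 37 deg C, 5% CO2.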
GLP-1R agonist = qHTS of GLP-1 Receptor Agonists; Glucagon-like peptide 1 receptor (Homo sapiens), P43220; HEK293 GLP-1R CRE-luciferase, luminescence, 4-6 h; cells express a hypersensitive GLP-1R form; Potency, µM (series often up to 45.6 µM), for inactives: at the highest dose activation, actives largely listed as activators; hit rate 0.007% among 380,000; AID 624172, 2012; note: % of control where 0% means no effect
BRCA1 expr up = qHTS Assay to Identify Small Molecule Activators of BRCA1 Expression; hit rate 1.1% among 380,000; Potency, µM (doses to about 46.1 µM), for the others: at the top dose activation, hits mostly activators; MCF7-BRCA1-FFLuc reporter, luminescence, 48 h; response scale: scaled: vehicle 0%, 10 µM genistein 100%; note: nearly all actives have a fitted effect of over 80% in size
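Activators of BRCA1 expression were detected as increased firefly luciferase luminescence in engineered MCF7 cells after 48 h compound incubation. Signals were scaled to genistein 10 microM as full activation.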
GLP1R cytotox = qHTS of GLP-1 Receptor Inverse Agonists: Cytotox Screen; HEK293 cAMP-luciferase reporter cells, luminescence, 24 h; Potency, µM (top dose mostly 38.3 µM), without a hit: at the top dose activity change, negative = inhibition, most hits filed as inhibitors; hit rate 0.13% among 410,000;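 note: loss of luciferase light is scored as toxicity; % is set by controls: 0 for no effect and ±100 for the full control effect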
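Quantitative HTS format, 1536 wells, 200 cells/uL seeded. Compounds: 23 nL, 24 h, 37 °C. Detection: luciferase reagent, luminescence at 12 min RT; decreased signal taken as cytotoxic.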
An asterisk follows results filed as active; i = inactive; ? = inconclusive; nt = no result given; [ ] = dose if it differs, or a comment. Calls come from the whole dose curve; as a rule, active = well fitted curve in the direction sought with a large enough effect; inconclusive = small, poorly fitted or top-dose-only effect, or another doubt; inactive = no such curve, though single readings can be large; an effect the other way counts as inactive or inconclusive. Potency is the fitted concentration of half-maximal effect.

SMILES | Mito fusion yeast | GLP1R inv ag | GLP-1R agonist | BRCA1 expr up | GLP1R cytotox
CC(C)NCCOc1cccc(Br)c1 | -3% | -17% | -4% | -2% | -1%
CC(C)(C)NC(=O)C(=O)NC(=O)c1c(F)cccc1Cl | 0% | -5% | 4% | -2% | 8%
COc1ccccc1N=CC=C1OC(C)(C)C(C)(C)O1 | 3% | 2.2µM* | 0% | -16% | 16%
Cc1ccc(C(O)(c2ccccc2)c2ccccc2C(C)N(C)C)c(C)c1 (centres undefined) | -2% | 10µM* | -7% | -67% | ?
CCOC(=O)C1=C(CN(CC)Cc2ccccc2)NC(=O)NC1c1ccc(Cl)cc1 (centres undefined) | nt | 10µM* | -5% | -32% | -13%
O=C(CN1C2CCCC1CC(NC(=O)c1ccco1)C2)Nc1ccccc1C(F)(F)F (centres undefined) | 6% | ? | -4% | -65% | -12%
COC(=O)c1ccc(NC(=O)Nc2ccc(F)cc2F)cc1 | 2% | -18% | 3% | 3.2µM* | -5%
Fc1cccc(F)c1-c1nc(-c2ccncc2)no1 | -6% | 16% | 2% | 8.9µM* | 10%
Cc1ccc(-c2nc(-c3ccccn3)no2)cc1 | -14% | 0.89µM* | -28% | ? | -18%
COc1cc(NC(=O)c2ccc3snnc3c2)cc(OC)c1 | 4% | 5% | 16% | 11µM* | -4%
CCOC(=O)C1(CCOc2ccccc2)CCN(Cc2ccc(OC)cc2)CC1 | nt | 10µM* | -1% | -47% | -14%
Cc1cccc(C(=O)NC(NCc2ccco2)C(Cl)(Cl)Cl)c1 (centres undefined) | 4% | ? | 1% | 1% | -1%
CCCCn1c(CNC(=O)C23CC4CC(CC(C4)C2)C3)nnc1SC(C)CC (centres undefined) | -3% | 3.5µM* | 2% | -19% | -15%
CCCSc1ccc2nc(-c3ccccc3)cn2c1 | 16% | 2.5µM* | -29% | -79% | -1%
COc1cccc(C(=O)c2sc(NC(C)C)nc2N)c1 | -3% | 3.5µM* | -27% | -73% | ?
Cc1ccccc1-n1c(C)nnc1SCC(=O)NC1CCCc2ccccc21 (centres undefined) | -1% | -8% | 5% | 8% | 2%
Cc1nc2cc(C(=O)OCC(=O)N(CC(C)C)C3CCS(=O)(=O)C3)ccc2n1-c1ccccc1 (centres undefined) | 2% | 6% | 5% | -1% | 4%
CCOC(=O)C(Oc1ccc2c(-c3ccc(OC)cc3)cc(=O)oc2c1C)c1ccccc1 (centres undefined) | -1% | 10% | -12% | -19% | 0%
COc1cc(CNC(=O)c2cccc(COc3ccc(Cl)cc3)c2)cc(OC)c1 | 14% | 3.2µM* | -10% | -72% | -17%
CC(C)(C)c1ccc(-n2ncc3c2CCCC3NC(=O)c2ccco2)cc1 (centres undefined) | nt | 10µM* | -2% | -25% | -2%
CCCCN(CC)C(=O)c1nn(-c2ccc(OC)cc2)c(=O)c2c1c1ccccc1n2C | nt | ? | nt | nt | -18%
Cc1cc(Cl)ccc1NC(=S)Nc1ccccn1 | -8% | ? | -5% | 88% | ?
O=C(/C=C/c1ccc(Cl)cc1)N(c1ccccn1)C1CCCCC1 | ? | ? | -1% | -27% | -14%
C=CCOc1ccc(CN(C)CC(O)COc2ccc(CCC(C)=O)cc2)cc1 (centres undefined) | -9% | 11µM* | 4% | -51% | 8%
CCOC(=O)C1=C(C)NC(C)=C(C(=O)OCC)C1c1cccc([N+](=O)[O-])c1 | nt | 10µM* | -4% | -8% | -11%
SMILES | Mito fusion yeast | GLP1R inv ag | GLP-1R agonist | BRCA1 expr up | GLP1R cytotox
C=CC(=O)N1C/C(=C/c2ccccc2)C(=O)/C(=C\c2ccccc2)C1 | nt | 4.5µM* | -19% | -97% | ?
CC12CCC(C(=O)NNc3ccc([N+](=O)[O-])cc3)(OC1=O)C2(C)C (centres undefined) | -13% | ? | -1% | 2% | -29%
COc1ccccc1NS(=O)(=O)c1cc([N+](=O)[O-])ccc1N/N=C/c1c[nH]c2ccccc12 | 7% | 5µM* | 0% | -46% | -23%
CC1C/C(=N\NC(=S)NC(C)C)CC(C)(C)C1 (centres undefined) | -7% | 4.5µM* | -6% | 0% | ?
O=C(Nc1ccc(-c2nc3ccccc3[nH]2)cc1)c1ccccc1NS(=O)(=O)c1ccc(F)cc1 | -5% | ? | -40% | 3% | -18%
O=S(=O)(NCCN1CCCC1)c1ccc(C(F)(F)F)cc1 | 1% | 7% | 5% | 7% | 7%
Cc1cc(C)n(-c2nc3ccccc3nc2N2CCCCCC2)n1 | -17% | 6.3µM* | 1% | -35% | 50%
Cc1cc(NC(C)c2ccccc2)n2ncc(-c3ccccc3)c2n1 (centres undefined) | -4% | ? | 7% | 6.3µM* | 1%
COc1cccc(C(=O)N2c3cc(C)ccc3OCC2C(C)(C)C)c1 (centres undefined) | 30% | 11% | 1% | -31% | -2%
O=C(Nc1ccc2c(c1)OCO2)Nc1ccc(F)cc1F | -1% | -25% | 11% | 3.2µM* | 4%
O=c1cc(C(F)(F)F)nc(-n2[nH]c3c(c2=O)CCCC3)[nH]1 | -1% | -15% | -18% | -45% | -6%
NC(=O)C1=C[C@H](c2ccc3c(c2)OCO3)C[C@H](OCc2ccc(CO)cc2)O1 | 2% | 12% | 3% | ? | 1%
Cc1nc(SCC(=O)NCC(F)(F)F)c2c(-c3cccs3)csc2n1 | -9% | ? | -5% | -35% | -9%
COc1ccc(Cn2c(C)nc([N+](=O)[O-])c2SCC(=O)O)cc1[N+](=O)[O-] | 1% | 2%[7.66 µM] | 3% | 9% | -5%[7.66 µM]
CCCC(=O)N1CCN(c2ccc(NC(=O)c3ccccc3)cc2)CC1 | -4% | -12% | 8% | -2% | -11%
Cc1c(-c2nc3ccccc3[nH]2)cnn1C | -1% | 12% | -3% | 51% | 0%
COc1c(C)cccc1C(=O)NC(=S)Nc1ccc2c(c1)Cc1ccccc1-2 | -1% | 2% | 0% | 2% | -3%
CC(C)CC(=O)Nc1ncc([N+](=O)[O-])s1 | -7% | ? | 0% | -2% | -22%
O=C(Nc1cccc(NC(=O)c2ccc(-c3ccc(Br)cc3)o2)c1)c1ccccc1 | -4% | ? | 3% | -33% | 2%
CCOc1ccc(CCNC(=O)C(C)n2nc(C)n3c(cc4occc43)c2=O)cc1OCC (centres undefined) | 0% | 1% | 4% | -2% | 17%
CCOc1ccc(/C=N/Nc2nc(C)cs2)c(O)c1 | -13% | 4µM* | -7% | 54% | 3.2µM*
O=C(NCC(c1ccco1)N1CCc2ccccc21)C(=O)Nc1ccc(F)cc1F (centres undefined) | ? | 4µM* | -5% | -61% | -1%
COc1ccc(S(=O)(=O)N2CCc3ccccc32)cc1C(=O)NCc1ccco1 | 4% | -19% | 10% | -7% | 3%
